From ChEMBL document CHEMBL1961873, “Compounds: GSK PKIS; Assays: Nanosyn kinase panel” (2012)

Assays:
[1] = molecular target: Sphingosine kinase 1 (Homo sapiens) (UniProt Q9NYA1); settings: at 1 µM;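 further: mean SPHK1 inhibition value reported from the GSK PKIS kinase panel screen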
[2] = molecular target: T1, Sphingosine kinase 2 (Homo sapiens) (UniProt Q9NRA0); settings: at 0.1 µM
T1 sequence (whole entry): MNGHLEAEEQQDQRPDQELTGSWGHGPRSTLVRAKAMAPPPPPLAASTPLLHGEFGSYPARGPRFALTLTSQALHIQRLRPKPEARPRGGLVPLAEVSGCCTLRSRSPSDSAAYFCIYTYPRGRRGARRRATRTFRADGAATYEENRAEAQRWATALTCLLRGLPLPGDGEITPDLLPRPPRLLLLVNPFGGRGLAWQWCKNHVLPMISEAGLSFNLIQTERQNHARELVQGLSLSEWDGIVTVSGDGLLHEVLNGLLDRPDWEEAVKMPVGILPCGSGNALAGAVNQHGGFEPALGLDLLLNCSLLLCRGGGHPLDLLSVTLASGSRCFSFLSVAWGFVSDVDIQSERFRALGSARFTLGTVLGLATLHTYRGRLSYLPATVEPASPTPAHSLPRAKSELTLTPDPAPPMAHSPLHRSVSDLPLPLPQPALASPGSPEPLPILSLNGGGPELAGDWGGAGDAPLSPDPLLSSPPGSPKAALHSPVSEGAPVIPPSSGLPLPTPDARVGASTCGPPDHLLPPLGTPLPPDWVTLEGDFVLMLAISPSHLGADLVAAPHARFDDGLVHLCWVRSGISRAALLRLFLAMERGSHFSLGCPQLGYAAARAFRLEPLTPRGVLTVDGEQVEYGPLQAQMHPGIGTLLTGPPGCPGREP

[3] = molecular target: T1, Sphingosine kinase 2 (Homo sapiens); settings: at 1 µM
[4] = molecular target: Casein kinase II subunit alpha (Homo sapiens) (UniProt P68400); settings: at 0.1 µM
[5] = molecular target: Casein kinase II subunit alpha (Homo sapiens) (UniProt P68400); settings: at 1 µM
[6] = molecular target: T2, Inhibitor of nuclear factor kappa-B kinase subunit alpha (Homo sapiens) (UniProt O15111); settings: at 0.1 µM
T2 sequence (whole entry): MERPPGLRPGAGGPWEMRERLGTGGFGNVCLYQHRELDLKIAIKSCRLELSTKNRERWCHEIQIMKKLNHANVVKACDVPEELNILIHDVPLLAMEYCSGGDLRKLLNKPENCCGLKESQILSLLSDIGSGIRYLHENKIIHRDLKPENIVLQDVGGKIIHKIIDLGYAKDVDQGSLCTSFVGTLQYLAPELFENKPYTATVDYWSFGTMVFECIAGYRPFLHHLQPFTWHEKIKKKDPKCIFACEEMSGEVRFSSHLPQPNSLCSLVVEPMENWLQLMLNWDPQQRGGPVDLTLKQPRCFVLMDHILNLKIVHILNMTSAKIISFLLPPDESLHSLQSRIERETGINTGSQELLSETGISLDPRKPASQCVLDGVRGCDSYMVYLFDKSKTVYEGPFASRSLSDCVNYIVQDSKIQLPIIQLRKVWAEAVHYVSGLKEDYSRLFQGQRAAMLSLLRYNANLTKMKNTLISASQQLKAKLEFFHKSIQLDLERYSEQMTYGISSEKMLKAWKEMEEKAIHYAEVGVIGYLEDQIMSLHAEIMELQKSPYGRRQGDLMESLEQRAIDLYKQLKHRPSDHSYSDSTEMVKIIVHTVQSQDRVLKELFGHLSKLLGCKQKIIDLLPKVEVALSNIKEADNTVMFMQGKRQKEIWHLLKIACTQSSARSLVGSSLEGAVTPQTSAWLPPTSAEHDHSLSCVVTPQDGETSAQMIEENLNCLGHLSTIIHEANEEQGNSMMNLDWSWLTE

[7] = molecular target: T2, Inhibitor of nuclear factor kappa-B kinase subunit alpha (Homo sapiens); settings: at 1 µM
[8] = molecular target: T3, Inhibitor of nuclear factor kappa-B kinase subunit beta (Homo sapiens) (UniProt O14920); settings: at 0.1 µM
T3 sequence (whole entry): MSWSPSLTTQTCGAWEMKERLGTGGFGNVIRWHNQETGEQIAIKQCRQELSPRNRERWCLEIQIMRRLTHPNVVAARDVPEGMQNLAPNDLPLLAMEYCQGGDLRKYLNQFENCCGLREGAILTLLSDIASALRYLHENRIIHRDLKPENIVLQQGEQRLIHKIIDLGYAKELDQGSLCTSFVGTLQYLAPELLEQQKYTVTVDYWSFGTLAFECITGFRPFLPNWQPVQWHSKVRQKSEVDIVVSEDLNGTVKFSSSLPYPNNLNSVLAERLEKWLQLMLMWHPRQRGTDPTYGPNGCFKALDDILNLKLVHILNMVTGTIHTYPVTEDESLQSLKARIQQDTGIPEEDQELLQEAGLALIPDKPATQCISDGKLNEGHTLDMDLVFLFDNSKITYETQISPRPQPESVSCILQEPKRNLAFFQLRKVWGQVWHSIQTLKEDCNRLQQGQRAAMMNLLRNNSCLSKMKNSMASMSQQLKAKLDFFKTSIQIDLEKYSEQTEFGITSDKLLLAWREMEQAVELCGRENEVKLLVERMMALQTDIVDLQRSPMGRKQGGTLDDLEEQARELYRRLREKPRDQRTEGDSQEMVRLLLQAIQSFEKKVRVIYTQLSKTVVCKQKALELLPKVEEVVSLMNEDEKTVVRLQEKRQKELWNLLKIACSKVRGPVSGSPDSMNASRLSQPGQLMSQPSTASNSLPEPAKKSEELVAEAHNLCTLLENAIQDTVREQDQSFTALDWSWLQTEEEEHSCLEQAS

[9] = molecular target: T3, Inhibitor of nuclear factor kappa-B kinase subunit beta (Homo sapiens); settings: at 1 µM
[10] = molecular target: T4, Inhibitor of nuclear factor kappa-B kinase subunit epsilon (Homo sapiens) (UniProt Q14164); settings: at 0.1 µM
T4 sequence (whole entry): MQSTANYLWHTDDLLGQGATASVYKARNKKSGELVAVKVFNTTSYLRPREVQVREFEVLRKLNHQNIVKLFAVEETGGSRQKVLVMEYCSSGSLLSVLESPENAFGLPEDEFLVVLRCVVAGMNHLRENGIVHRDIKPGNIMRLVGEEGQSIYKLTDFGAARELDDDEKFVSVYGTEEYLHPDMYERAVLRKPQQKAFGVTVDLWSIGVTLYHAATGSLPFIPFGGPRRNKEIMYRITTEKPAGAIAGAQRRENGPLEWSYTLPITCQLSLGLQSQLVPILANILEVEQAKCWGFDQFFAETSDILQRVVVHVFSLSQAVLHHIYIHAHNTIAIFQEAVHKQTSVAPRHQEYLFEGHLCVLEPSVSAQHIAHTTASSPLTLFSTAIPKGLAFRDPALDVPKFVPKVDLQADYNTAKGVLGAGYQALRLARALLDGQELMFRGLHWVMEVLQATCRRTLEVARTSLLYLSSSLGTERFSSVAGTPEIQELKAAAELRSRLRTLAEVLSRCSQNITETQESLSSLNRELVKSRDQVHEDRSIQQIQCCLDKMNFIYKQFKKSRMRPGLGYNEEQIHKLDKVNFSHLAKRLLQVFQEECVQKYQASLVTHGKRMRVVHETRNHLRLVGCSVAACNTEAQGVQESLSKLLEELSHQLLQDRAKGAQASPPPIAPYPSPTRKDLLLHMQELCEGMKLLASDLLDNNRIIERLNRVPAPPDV

[11] = molecular target: T4, Inhibitor of nuclear factor kappa-B kinase subunit epsilon (Homo sapiens); settings: at 1 µM
[12] = molecular target: T5, Serine/threonine-protein kinase Nek1 (Homo sapiens) (UniProt Q96PY6); settings: at 0.1 µM
T5 sequence (whole entry): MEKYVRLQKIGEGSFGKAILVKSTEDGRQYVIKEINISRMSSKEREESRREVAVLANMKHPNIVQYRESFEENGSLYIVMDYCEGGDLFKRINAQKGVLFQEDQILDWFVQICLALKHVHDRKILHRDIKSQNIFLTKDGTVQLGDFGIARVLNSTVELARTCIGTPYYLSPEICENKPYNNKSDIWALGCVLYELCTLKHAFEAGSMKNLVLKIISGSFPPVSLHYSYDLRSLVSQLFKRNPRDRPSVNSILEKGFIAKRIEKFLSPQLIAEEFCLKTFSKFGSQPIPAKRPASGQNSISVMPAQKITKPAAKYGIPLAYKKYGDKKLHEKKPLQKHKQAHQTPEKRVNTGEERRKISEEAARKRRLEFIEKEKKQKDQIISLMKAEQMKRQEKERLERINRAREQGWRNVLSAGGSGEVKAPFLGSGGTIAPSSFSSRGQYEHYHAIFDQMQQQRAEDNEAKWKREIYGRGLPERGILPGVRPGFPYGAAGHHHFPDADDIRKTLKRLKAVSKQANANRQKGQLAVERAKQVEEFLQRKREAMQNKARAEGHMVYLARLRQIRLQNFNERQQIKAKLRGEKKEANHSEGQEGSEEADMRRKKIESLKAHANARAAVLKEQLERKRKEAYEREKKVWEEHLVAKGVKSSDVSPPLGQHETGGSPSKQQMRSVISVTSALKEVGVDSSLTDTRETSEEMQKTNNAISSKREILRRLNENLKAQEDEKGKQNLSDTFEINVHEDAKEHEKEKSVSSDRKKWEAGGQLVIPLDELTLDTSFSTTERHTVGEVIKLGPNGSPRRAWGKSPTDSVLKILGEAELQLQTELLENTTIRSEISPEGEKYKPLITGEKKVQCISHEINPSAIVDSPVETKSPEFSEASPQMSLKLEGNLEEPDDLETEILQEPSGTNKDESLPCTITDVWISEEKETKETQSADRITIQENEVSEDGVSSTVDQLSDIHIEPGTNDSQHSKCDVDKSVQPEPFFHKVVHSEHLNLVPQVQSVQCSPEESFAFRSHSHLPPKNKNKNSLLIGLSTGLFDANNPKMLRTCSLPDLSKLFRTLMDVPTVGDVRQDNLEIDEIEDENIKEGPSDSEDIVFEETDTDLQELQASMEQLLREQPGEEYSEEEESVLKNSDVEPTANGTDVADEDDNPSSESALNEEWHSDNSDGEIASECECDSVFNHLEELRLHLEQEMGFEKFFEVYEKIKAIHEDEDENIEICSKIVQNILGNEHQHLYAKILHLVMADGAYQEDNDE

[13] = molecular target: T5, Serine/threonine-protein kinase Nek1 (Homo sapiens); settings: at 1 µM
[14] = molecular target: T6, Serine/threonine-protein kinase Nek2 (Homo sapiens) (UniProt P51955); settings: at 0.1 µM
T6 sequence (whole entry): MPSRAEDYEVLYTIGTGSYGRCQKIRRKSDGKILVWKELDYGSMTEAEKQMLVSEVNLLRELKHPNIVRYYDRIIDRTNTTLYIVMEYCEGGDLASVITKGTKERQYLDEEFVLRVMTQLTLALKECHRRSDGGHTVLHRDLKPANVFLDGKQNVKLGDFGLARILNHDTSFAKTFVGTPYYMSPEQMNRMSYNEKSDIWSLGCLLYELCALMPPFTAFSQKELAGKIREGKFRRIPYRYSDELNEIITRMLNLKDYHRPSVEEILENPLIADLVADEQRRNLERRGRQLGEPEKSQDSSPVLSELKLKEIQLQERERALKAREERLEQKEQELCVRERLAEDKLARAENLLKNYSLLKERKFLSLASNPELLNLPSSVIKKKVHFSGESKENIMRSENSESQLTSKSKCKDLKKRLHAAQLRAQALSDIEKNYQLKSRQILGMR

[15] = molecular target: T6, Serine/threonine-protein kinase Nek2 (Homo sapiens); settings: at 1 µM
[16] = molecular target: Serine/threonine-protein kinase Nek6 (Homo sapiens) (UniProt Q9HC98); settings: at 0.1 µM
[17] = molecular target: Serine/threonine-protein kinase Nek6 (Homo sapiens) (UniProt Q9HC98); settings: at 1 µM
[18] = molecular target: Serine/threonine-protein kinase Nek7 (Homo sapiens) (UniProt Q8TDX7); settings: at 0.1 µM
[19] = molecular target: Serine/threonine-protein kinase Nek7 (Homo sapiens) (UniProt Q8TDX7); settings: at 1 µM
[20] = molecular target: T7, Serine/threonine-protein kinase Nek9 (Homo sapiens) (UniProt Q8TD19); settings: at 0.1 µM;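 further: reported value is the mean percent inhibition of NEK9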
T7 sequence (whole entry): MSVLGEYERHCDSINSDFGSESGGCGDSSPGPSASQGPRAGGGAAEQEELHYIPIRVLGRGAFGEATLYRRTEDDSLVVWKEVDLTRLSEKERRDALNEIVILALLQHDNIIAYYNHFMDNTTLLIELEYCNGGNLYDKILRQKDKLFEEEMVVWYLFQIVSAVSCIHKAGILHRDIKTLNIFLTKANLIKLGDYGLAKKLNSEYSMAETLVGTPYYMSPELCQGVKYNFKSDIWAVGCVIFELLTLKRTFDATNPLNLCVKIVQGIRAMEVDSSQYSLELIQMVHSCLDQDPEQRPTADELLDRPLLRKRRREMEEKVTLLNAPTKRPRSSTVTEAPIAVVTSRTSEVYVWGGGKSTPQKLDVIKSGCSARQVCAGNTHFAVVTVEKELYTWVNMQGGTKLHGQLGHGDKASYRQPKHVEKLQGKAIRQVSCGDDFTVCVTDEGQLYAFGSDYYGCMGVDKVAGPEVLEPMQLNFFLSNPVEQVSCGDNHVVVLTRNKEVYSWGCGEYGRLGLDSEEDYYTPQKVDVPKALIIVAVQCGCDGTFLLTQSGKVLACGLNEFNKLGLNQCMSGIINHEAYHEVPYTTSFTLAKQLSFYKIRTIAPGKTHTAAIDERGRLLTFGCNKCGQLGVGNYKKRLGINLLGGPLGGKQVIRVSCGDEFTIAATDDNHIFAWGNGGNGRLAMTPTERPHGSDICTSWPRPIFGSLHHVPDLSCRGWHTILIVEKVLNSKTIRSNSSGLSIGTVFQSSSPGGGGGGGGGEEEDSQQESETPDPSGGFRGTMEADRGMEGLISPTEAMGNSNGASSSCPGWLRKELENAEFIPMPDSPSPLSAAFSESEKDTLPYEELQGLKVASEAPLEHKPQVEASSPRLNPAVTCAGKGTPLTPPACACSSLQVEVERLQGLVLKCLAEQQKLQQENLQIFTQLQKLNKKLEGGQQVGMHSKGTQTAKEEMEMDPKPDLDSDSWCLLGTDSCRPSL

Sequence of Serine/threonine-protein kinase Nek6 (Homo sapiens) (Q9HC98 whole entry): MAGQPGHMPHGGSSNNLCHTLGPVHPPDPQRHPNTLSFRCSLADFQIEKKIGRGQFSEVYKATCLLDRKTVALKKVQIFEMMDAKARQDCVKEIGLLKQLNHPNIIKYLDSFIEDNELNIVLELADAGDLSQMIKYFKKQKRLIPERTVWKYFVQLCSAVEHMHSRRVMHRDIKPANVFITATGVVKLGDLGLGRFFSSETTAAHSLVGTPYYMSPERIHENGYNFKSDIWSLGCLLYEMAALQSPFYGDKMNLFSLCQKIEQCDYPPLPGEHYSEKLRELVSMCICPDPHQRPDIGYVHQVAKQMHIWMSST
Sequence of Serine/threonine-protein kinase Nek7 (Homo sapiens) (Q8TDX7 whole entry, looked up): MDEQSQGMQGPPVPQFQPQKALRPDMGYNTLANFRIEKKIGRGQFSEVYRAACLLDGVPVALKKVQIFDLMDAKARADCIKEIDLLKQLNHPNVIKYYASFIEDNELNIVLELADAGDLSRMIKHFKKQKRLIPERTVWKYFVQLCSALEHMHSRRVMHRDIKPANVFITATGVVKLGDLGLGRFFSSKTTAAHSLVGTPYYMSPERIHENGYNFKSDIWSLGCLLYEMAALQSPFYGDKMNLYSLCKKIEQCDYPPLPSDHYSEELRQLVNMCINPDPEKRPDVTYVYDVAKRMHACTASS
Sequence of Casein kinase II subunit alpha (Homo sapiens) (P68400 whole entry, looked up): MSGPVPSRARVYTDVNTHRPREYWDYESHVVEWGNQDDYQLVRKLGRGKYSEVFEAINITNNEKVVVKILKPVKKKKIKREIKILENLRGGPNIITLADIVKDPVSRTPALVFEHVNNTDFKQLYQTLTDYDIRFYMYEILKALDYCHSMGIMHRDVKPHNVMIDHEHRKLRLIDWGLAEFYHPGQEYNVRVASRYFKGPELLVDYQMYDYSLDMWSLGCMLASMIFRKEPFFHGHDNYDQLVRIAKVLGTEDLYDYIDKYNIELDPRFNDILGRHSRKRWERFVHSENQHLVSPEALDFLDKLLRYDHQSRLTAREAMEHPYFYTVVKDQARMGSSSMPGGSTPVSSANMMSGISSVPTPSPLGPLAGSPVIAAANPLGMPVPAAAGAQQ
Sequence of Sphingosine kinase 1 (Homo sapiens) (Q9NYA1 whole entry): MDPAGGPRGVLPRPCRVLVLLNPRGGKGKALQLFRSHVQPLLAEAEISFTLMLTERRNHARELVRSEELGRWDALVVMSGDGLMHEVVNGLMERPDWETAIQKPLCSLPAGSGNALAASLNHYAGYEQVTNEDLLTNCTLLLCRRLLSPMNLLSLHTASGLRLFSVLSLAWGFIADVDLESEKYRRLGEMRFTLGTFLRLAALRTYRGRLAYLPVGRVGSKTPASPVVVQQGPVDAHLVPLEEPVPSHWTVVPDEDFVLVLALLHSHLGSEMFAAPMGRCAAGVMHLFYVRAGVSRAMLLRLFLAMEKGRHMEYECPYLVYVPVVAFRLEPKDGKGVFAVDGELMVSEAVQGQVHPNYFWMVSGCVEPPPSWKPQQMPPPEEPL

Row | Structure (SMILES) | inhibition [1] [%] | inhibition [2] [%] | inhibition [3] [%] | inhibition [4] [%] | inhibition [5] [%] | inhibition [6] [%] | inhibition [7] [%] | inhibition [8] [%] | inhibition [9] [%] | inhibition [10] [%] | inhibition [11] [%] | inhibition [12] [%] | inhibition [13] [%] | inhibition [14] [%] | inhibition [15] [%] | inhibition [16] [%] | inhibition [17] [%] | inhibition [18] [%] | inhibition [19] [%] | inhibition [20] [%]
1 | N#Cc1c(NC(=O)c2cccc3ccccc23)sc2c1CCCC2 | -0.69 | 1.73 | 0.03 | 1.53 | -0.03 | 5.48 | 6.29 | 3.31 | 2.19 | 4.91 | 1.87 | 1.19 | 1.42 | 3.93 | 4.37 | 3.32 | 1.3 | 5.78 | 3.68 | 5.96
2 | COc1cc2ncn(-c3cc(OCc4ccccc4C(F)(F)F)c(C(N)=O)s3)c2cc1OC | -5.26 | 0.75 | -2 | 7.47 | 8.83 | 9.42 | 3.6 | 5.69 | 5.75 | 6.51 | 5.84 | 3.95 | 19.1 | 6.41 | 17.1 | 0.15 | 2.1 | 3.29 | 5.2 | 16.7
